Records with an inconclusive call do not appear. Activity calls are given as the source filed them. The calls were made as follows: active = hit-call score of the fitted dose curve at least 0.9, where 1 is the maximum; inconclusive = response in the unintended direction; inactive = score below 0.9.
Each compound was assayed on xenobiotic metabolism (CYP1A2), CYP1A2 (gene 1544) (assay: CLD_CYP1A2_24hr: CellzDirect (CLD) Gene Expression Assay for xenobiotic metabolism (CYP1A2) at 24 hours (AID 2283683)).
Description: CLD_24hr is a cell-based, multiplexed-readout assay that uses hepatocyte, a human liver primary cell, with measurements taken at 24 hours after chemical dosing in a 96-well plate.CLD_CYP1A2_24hr is one of 16 assay component(s) measured or calculated from the CLD_24hr assay. It is designed to make measurements of mRNA induction, a form of inducible reporter, as detected with chemiluminescence signals by Quantitative Nuclease Protection Assay (qNPA) technology.Data from the assay component CLD_CYP1A2_24hr was analyzed at the endpoint, CLD_CYP1A2_24hr, in the positive analysis fitting direction relative to DMSO as the negative control and baseline of activity. Using a type of inducible reporter, gain-of-signal activity can be used to understand changes in the reporter gene as they relate to the gene CYP1A2. Furthermore, this assay endpoint can be referred to as a primary readout. To generalize the intended target to other relatable targets, this assay endpoint is annotated to the cyp intended target family, where subfamily is xenobiotic metabolism.
Human hepatocyte cultures were treated daily for two consecutive days with fresh dosing solutions containing appropriate concentrations of the 320 ToxCast chemicals (chemical identities were blinded to CellzDirect and other ToxCast collaborators), vehicle control (0.2% DMSO), and positive control inducers as summarized in Table 1. Due to the large number of treatment groups and chemicals examined, the ToxCast chemicals were divided into two groups (spanning two independent cultures of hepatocytes from separate donor preparations (Hu778: ToxCast plates 1 and 2; Hu776: ToxCast plates 3 and 4). Each preparation of human hepatocyte cultures was treated with respective vehicle control, medium only control, set of six positive controls/reference chemicals for the five hepatic receptor pathways, and a subset of eight of the ToxCast chemicals (indoxacarb, pyrithiobac-sodium, norflurazon, cyhalofop-butyl, methomyl, thiram, acetochlor, and propiconazole). These replicate data, coupled with internal replicates designed within the blinded ToxCast chemical library, provided additional data to evaluate interindividual differences between hepatocyte preparations and their potential impact on chemical profiles.Cell morphology and integrity were evaluated using phase-contrast microscopy as an indicator of hepatocyte cell health (Tyson & Green, 1987). Cultures for each treatment group (i.e., media, vehicle [0.2% DMSO], positive control inducers [multiple concentrations], and the ToxCast chemicals [multiple concentrations]) were observed and cell morphology was assessed relative to vehicle control cultures at each harvest time point (0, 6, 24, or 48 h). […] Images were evaluated at the conclusion of the study to assess changes in cell integrity and account for the effects of chemical exposure on uncharacteristic changes in concentration-dependent gene expression profiles. The results from these determinations of apparent cytotoxicity were annotated (yes/no) alongside the corresponding qNPA data for reference.At the conclusion of each treatment period, hepatocyte cultures (96-well) were washed with 1 volume of HBSS, lysed by addition of 25 ul ArrayPlate lysis buffer (HTG, Tucson, AZ), and 70 ul/well of Denaturation Oil, denatured by incubation at 95C for 10 min, and frozen at approximately -70C until analysis by nuclease protection assay (qNPA) (Roberts et al., 2007). For qNPA analysis, cell lysates were thawed at 50C for approximately 30 min, qNPA probes were added, and samples were incubated at 95C for 10 min to begin the detection process by denaturing the target RNA, dissociating the duplexes and secondary structure hybridization. At the conclusion of the hybridization period, S1 nuclease reagent was added to each sample to digest all nonprotected nucleotides at 50C for 60-90 min. […]
With `C#CC(C)(C)NC(=O)c1cc(Cl)cc(Cl)c1` the outcome was “inactive”. `CSc1nc(NC(C)C)nc(NC(C)C)n1` was tested, and the AC50 was 2.63 µM (active). With `CC(COc1ccc(Oc2ccccc2)cc1)Oc1ccccn1` (stereo not given) the outcome was “inactive”. With `C#CCC1=C(C)C(OC(=O)C2C(C=C(C)C)C2(C)C)CC1=O` (stereo not given) the AC50 was 20 µM (active). With `CSC1=N[C@@](C)(c2ccccc2)C(=O)N1Nc1ccccc1` the AC50 was 3.97 µM (active). With `CCNc1nc(Cl)nc(NC(C)(C)C#N)n1` the outcome was “inactive”. In the case of `COP(=O)(NC(C)=O)SC` (stereo not given), the outcome is reported as “inactive”. In the case of `Cc1nn(-c2cc(NS(C)(=O)=O)c(Cl)cc2Cl)c(=O)n1C(F)F`, the outcome is reported as “inactive”. `CCOP(=S)(Oc1cnc(C(C)(C)C)nc1)OC(C)C` (stereo not given) was tested, and the AC50 was 6.43 µM (active). With `CCc1cccc(C)c1N(C(=O)CCl)C(C)COC` (stereo not given) the AC50 was 3.97 µM (active). With `CCOP(=S)(OCC)Oc1ccc([N+](=O)[O-])cc1` the AC50 was 4.89 µM (active). With `O=c1ccc(=O)[nH][nH]1` the outcome was “inactive”. In the case of `CCOP(=S)(OCC)OC(Cl)C(Cl)(Cl)Cl` (stereo not given), the AC50 is reported as 15.5 µM (active). For `Cc1ccn2nc(S(=O)(=O)Nc3c(F)cccc3F)nc2n1`, the outcome was “inactive”. `CCCSP(=O)(OCC)Oc1ccc(Br)cc1Cl` (stereo not given) was tested, and the AC50 was 4.13 µM (active). In the case of `CCOC(=O)CC(SP(=O)(OC)OC)C(=O)OCC` (stereo not given), the AC50 is reported as 2.38 µM (active). `CC(C1CC1)C(O)(Cn1cncn1)c1ccc(Cl)cc1` (stereo not given) was tested, and the AC50 was 4.89 µM (active). `CNC(=O)Oc1cccc2c1OC(C)(C)O2` was tested, and the AC50 was 20 µM (active). `CN(C)NC(=O)CCC(=O)O` was tested, and the outcome was “inactive”. For `CCOP(=S)(OCC)SCCSCC`, the AC50 was 6.62 µM (active). For `CNc1cnn(-c2cccc(C(F)(F)F)c2)c(=O)c1Cl`, the AC50 was 5.72 µM (active). With `FC(F)C(F)(F)OCC(Cn1cncn1)c1ccc(Cl)cc1Cl` (stereo not given) the AC50 was 1.46 µM (active). For `CCc1cnc(C2=NC(C)(C(C)C)C(=O)N2)c(C(=O)O)c1` (stereo not given), the outcome was “inactive”. In the case of `CCOC(=O)COc1cc(-c2nn(C)c(OC(F)F)c2Cl)c(F)cc1Cl`, the outcome is reported as “inactive”. `CCCCN(CC)c1c([N+](=O)[O-])cc(C(F)(F)F)cc1[N+](=O)[O-]` was tested, and the AC50 was 7.29 µM (active). For `CCOP(=O)(NC(C)C)Oc1ccc(SC)c(C)c1` (stereo not given), the AC50 was 6.73 µM (active). `O=C(O)c1cc(Oc2ccc(C(F)(F)F)cc2Cl)ccc1[N+](=O)[O-]` was tested, and the outcome was “inactive”. `CC[C@H](C)[C@H]1O[C@]2(C=C[C@@H]1C)C[C@@H]1C[C@@H](C/C=C(\C)[C@@H](O[C@H]3C[C@H](OC)[C@@H](O[C@H]4C[C@H](OC)[C@@H](NC)[C@H](C)O4)[C@H](C)O3)[C@@H](C)/C=C/C=C3\CO[C@@H]4[C@H](O)C(C)=C[C@@H](C(=O)O1)[C@]34O)O2` was tested, and the outcome was “inactive”. `CNC(=O)ON=C(SC)C(=O)N(C)C` was tested, and the outcome was “inactive”. For `CCC(=O)Nc1ccc(Cl)c(Cl)c1`, the AC50 was 3.95 µM (active). With `COP(=O)(OC)SCn1c(=O)oc2cc(Cl)cnc21` the outcome was “inactive”. `CC1=NNC(=O)N(/N=C/c2cccnc2)C1` was tested, and the AC50 was 5.59 µM (active). For `C[Si](Cn1cncn1)(c1ccc(F)cc1)c1ccc(F)cc1`, the AC50 was 1.89 µM (active). For `CCC(=NOC/C=C/Cl)C1=C(O)CC(C2CCOCC2)CC1=O` (stereo not given), the outcome was “inactive”. For `Cc1cc(C2CC2)nc(Nc2ccccc2)n1`, the AC50 was 4.15 µM (active). For `CN1COCN(Cc2cnc(Cl)s2)C1=N[N+](=O)[O-]`, the outcome was “inactive”. In the case of `Nc1c(Cl)cc([N+](=O)[O-])cc1Cl`, the AC50 is reported as 20 µM (active). With `CCCCOC(=O)c1ccccc1C(=O)O` the outcome was “inactive”. `COP(=O)(OC)OC(Br)C(Cl)(Cl)Br` (stereo not given) was tested, and the outcome was “inactive”. In the case of `COc1cccc(C(=O)NN(C(=O)c2cc(C)cc(C)c2)C(C)(C)C)c1C`, the AC50 is reported as 32.6 µM (active).

Reference: PubChem BioAssay (EPA / NIEHS)
